Assay results from article PMC13494018.
Unmarked numbers belong to inactive results. No rule for the calls is given here.

Biological target: VTCN1, Q7Z7D3
Sequence (Q7Z7D3 whole entry): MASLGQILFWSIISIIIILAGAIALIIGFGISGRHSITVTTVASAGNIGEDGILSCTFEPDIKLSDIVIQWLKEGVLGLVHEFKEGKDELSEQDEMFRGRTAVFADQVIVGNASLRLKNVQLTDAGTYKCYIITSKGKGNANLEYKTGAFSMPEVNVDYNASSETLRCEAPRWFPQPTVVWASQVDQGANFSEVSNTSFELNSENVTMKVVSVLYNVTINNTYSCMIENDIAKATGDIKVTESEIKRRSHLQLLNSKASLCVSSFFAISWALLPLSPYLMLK

B1: d4r2_design_ppi_407_dldesign_0_cycle1_af2pred (protein)
chain: SEEAKIKAKQYTSSLFTKAYLKASPETAPKIEEALEKAFEAIDKSFDEAIAVMKELAELPEAKEEAEKAEKFVAEQKK
For B1, the “binding in a display sort” value was “not found”.

B2: d4r2_design_ppi_419_dldesign_0_cycle0_af2pred (protein)
chain: DEEKEELKKKIEEAKKKVEEAKKLAEKTSEEVKKLTKEAETEIALAEGYLDNGAAIELAKKKAEEGLKLADEALKLAEKILKEKE
In the case of B2, the “binding in a display sort” value is reported as “not found”.

B3: d4r2_design_ppi_432_dldesign_0_cycle0_af2pred (protein)
chain: AEEELKEAERKAKEVAKLAMEDPEAGAKEAEKMSEGSAEALEALAKELKKAAKEAEKEDKEKAEKIKKIYNKAAAAALRAEALADNAA
With B3 the “binding in a display sort” value was “not found”.

B4: d4r2_design_ppi_432_dldesign_0_cycle1_af2pred (protein)
chain: EEEEKKKAEEEAKKVAELALKDPEAGAKAAKEMLPWSAEGLEALAKALAEAAKKAAKEDPEKAEKIKKVYNDAASAALRAEAKEERKA
For B4, the “binding in a display sort” value was “not found”.

B5: d4r2_design_ppi_460_dldesign_0_cycle0_af2pred (protein)
chain: EELKKLTEEALKKAEEAEKKAKELIKEGKTTPLVKKALEAAEKAEAASISPERALEYAKKAEELYKKAIEEIK
For B5, the “binding in a display sort” value was “not found”.

B6: d4r2_design_ppi_477_dldesign_0_cycle0_af2pred (protein)
chain: EEEKKEKLKKERHELASELARLASLADALGDKELAEKAEKAMELLALDPEKGKEAAKEVKEAAKKRLAAAKAAAA
In the case of B6, the “binding in a display sort” value is reported as “not found”.

B7: d4r3_design_ppi_27_dldesign_0_cycle1_af2pred (protein)
chain: AEEKAKRMEKKAKEIAEEAKELKKNAPKLDPEEAEKKARLLLGRAEGLLEQAKFGGLPEKVEKAAKEAVKAAKEALKVAKELKEK
In the case of B7, the “binding in a display sort” value is reported as “not found”.

B8: d4r3_design_ppi_32_dldesign_0_cycle1_af2pred (protein)
chain: AEEKAKEAKELAEKAKKTAKEAKELGDEEAAKLAEEGAKDAEEASKIFESGASPAEQADAMAKYRSGKAYNDLAEKRIKEKKK
With B8 the “binding in a display sort” value was “not found”.

B9: d4r3_design_ppi_39_dldesign_0_cycle0_af2pred (protein)
chain: DYEKKLKEEMEKYKKEAEKAAADPGAMYQKVLEGKAAADGIVNIAKEEAEEKGDEELKKKAEEAKKKAEEAIKEMKAKADAAAAA
For B9, the “binding in a display sort” value was “not found”.

B10: d4r3_design_ppi_43_dldesign_0_cycle1_af2pred (protein)
chain: SLIEEMKKELEELVKKAEAASPAEAPWYAQEARSYGKYYSEKVEKEGNPEEAKKAKEIAEKLSEEARKIAEKKR
For B10, the “binding in a display sort” value was “not found”.

B11: d4r3_design_ppi_53_dldesign_0_cycle1_af2pred (protein)
chain: MDPEVTKKKEAEVEAAGDVKLEGIKYLEEAKKLAKEDKEKGRKLLEEAAKEFKERAKEYEKEGKKIAARYAKEEAKKLEELAKEL
With B11 the “binding in a display sort” value was “not found”.

B12: d4r3_design_ppi_107_dldesign_0_cycle1_af2pred (protein)
chain: SAAAKEAAEKQEGRFEADLYEVKAKNAAEKYKDDKKKQAEVLEKIAEEAKKKAKEASPVIAKGYKEGAKVAEKLAKEAKKEA
In the case of B12, the “binding in a display sort” value is reported as “not found”.

B13: d4r3_design_ppi_139_dldesign_0_cycle1_af2pred (protein)
chain: SMMDEVAKKREKKLIEESTAAAKAALAEAKAIAAGADTPENRAARAAAAEKAIANARIAGGALGKEEGEKLVSEVEAAVKA
B13 was tested, and the “binding in a display sort” value was “not found”.

B14: d4r3_design_ppi_140_dldesign_0_cycle0_af2pred (protein)
chain: ATEEQKLKAEAAALGGLYVFSPEGGKRRLERIKEELEEEAERYKEENPEKGPEYEKELREKFETLKELMEKEAAEIKA
For B14, the “binding in a display sort” value was “not found”.

B15: d4r3_design_ppi_187_dldesign_0_cycle1_af2pred (protein)
chain: SEEKEEGEIYVKHAKLAIEAGKEEKEAGDYKSAIALAKTAIKEAKRAIENPDEEAKKKGKEKLKEAEKALEEIEKALKEAEEK
For B15, the “binding in a display sort” value was “not found”.

B16: d4r3_design_ppi_205_dldesign_0_cycle0_af2pred (protein)
chain: SKEEKVKEYLEKAKEALEKMKETAADATAMNANYTEAKYYADKAAKESEEFKEEAEKLKEEAKKAYKEAAAKYAAAKAAAA
For B16, the “binding in a display sort” value was “not found”.

B17: d4r3_design_ppi_205_dldesign_0_cycle1_af2pred (protein)
chain: DLDAKAQALLDQAKEALAQMQATAADTVAYLSQATDAKYYARKAAKLDPKFKPQADALIAQLDAALAAAKAAYQAAKAAAA
For B17, the “binding in a display sort” value was “not found”.

B18: d4r3_design_ppi_206_dldesign_0_cycle1_af2pred (protein)
chain: SPEERELAARAQEEAALAKGMKIVVKNNPKSEKAIKDAEETAKEALEAAERIEKLENPTPEAKAAAERARKEAEELLKEVKKAK
B18 was tested, and the “binding in a display sort” value was “not found”.

B19: d4r3_design_ppi_225_dldesign_0_cycle0_af2pred (protein)
chain: AEDAALAKQAAAKLAEARQKANEALQYAKNGNVEEAKKSLEEAKAALAEAKALAAKASPETQAKAQKALDGVEKRIAEAEKAIKEK
B19 was tested, and the “binding in a display sort” value was “not found”.
